Sampled rows, rich in hits. Any-hit rate of the full collection: about 2.7%.
S2 tox: reduces viability in counter-screen for ATXN expression inhibitors | S2 cells (HEK-293 line with an ATXN2-luciferase reporter) viability, CellTiter-Fluor protease fluorescence, 24 h | Potency, µM (titrated, usually from 56.7 µM), usual class: cytotoxic | 400,000 compounds, 0.49% hits | AID 651635; note: nearly all actives have a fitted effect of over 40% in size
TGFb inhibitor: inhibitors of TGF-b signaling | HepG2 CAGA-GFP TGF-b/SMAD3 reporter, GFP fluorescence, 18 h; TGF-beta stimulated, 500 pg/mL final | Potency, µM (doses to about 46.1 µM), for the others: at the highest dose activity, negative = inhibition, usual class: inhibitors | 410,000 compounds, 1.2% hits | AID 588855; note: % is set by controls: 0 for no effect and ±100 for the full control effect; nearly all actives have a fitted effect of over 65% in size
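Inhibition was scored as loss of TGF-beta-induced (500 pg/mL final, 18 hours, 37 degrees C) GFP in HEPG2 cells carrying a CAGA-GFP reporter, in DMEM with 1% FBS. Well GFP was summed per cell; Activity was normalised to unstimulated and stimulated DMSO wells, then concentration-response fitting.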
HepG2 tox: counter-screen for TGF-b inhibitors: cytotoxicity in HepG2 cells. Potency, µM (top dose mostly 46.1 µM), for inactives: at the top dose activity change, negative = cytotoxicity, usual class: cytotoxic. 410,000 compounds, 0.76% hits. AID 588856. HepG2 CAGA-GFP viability, ATP luminescence, 18 h
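HepG2 CAGA-GFP cells (1000/well, DMEM with 1% FBS) received compound, then TGF-beta at 500 pg/mL final, and were incubated 18 hours at 37 degrees C. Viability was read by CellTiter-Glo luminescence. Media-only wells were set as complete cell-killing and DMSO as no toxicity.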
ATXN2 expr inh: inhibitors of ATXN2 expression. HEK-293 ATXN2-luciferase reporter, luminescence, 24 h. Potency, µM (doses to about 57 µM), for inactives: top-dose activity change, negative = inhibition, most hits filed as inhibitors. 360,000 compounds, 0.72% hits; note: % is set by controls: 0 for no effect and ±100 for the full control effect; nearly all actives have a fitted effect of over 55% in size
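ATXN2-luciferase reporter cells (luciferase flanked by upstream and downstream ATXN2 gene portions) were treated 24 h at 37 °C with compounds at up to 57 uM. SteadyGlo luminescence gave expression; GF-AFC fluorescence gave viability.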
12-LOX inh: inhibitors of human 12S-lipoxygenase ALOX12; Potency, µM (top dose mostly 108 µM), for the others: top-dose activity change, negative = inhibition, most hits filed as inhibitors; P18054; purified 12hLO, xylenol orange hydroperoxide absorbance; 580,000 compounds, 1.1% hits; note: % is set by controls: 0 for no effect and ±100 for the full control effect
Target sequence (P18054 whole entry, looked up): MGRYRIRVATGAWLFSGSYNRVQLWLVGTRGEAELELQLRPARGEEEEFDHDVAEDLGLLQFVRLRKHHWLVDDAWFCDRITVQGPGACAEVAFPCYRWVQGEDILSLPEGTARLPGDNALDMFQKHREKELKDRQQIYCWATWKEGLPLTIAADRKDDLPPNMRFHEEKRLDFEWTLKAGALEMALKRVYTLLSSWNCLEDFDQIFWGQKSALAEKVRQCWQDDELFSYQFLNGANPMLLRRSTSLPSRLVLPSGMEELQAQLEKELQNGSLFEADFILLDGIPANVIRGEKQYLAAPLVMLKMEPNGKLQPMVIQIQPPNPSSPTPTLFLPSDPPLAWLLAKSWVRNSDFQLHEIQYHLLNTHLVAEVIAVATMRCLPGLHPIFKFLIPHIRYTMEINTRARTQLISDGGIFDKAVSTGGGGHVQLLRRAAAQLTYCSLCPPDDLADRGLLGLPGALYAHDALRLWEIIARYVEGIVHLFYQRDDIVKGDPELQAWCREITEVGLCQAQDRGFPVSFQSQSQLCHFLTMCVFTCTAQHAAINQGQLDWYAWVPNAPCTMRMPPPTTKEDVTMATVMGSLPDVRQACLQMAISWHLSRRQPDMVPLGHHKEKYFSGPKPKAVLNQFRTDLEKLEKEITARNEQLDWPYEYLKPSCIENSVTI
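Purified human 12hLO (150 nM final) in 25 mM Hepes, 0.01% Triton X-100, pH 7.0 was preincubated 15 min at room temperature with compound. Then 40 uM arachidonic acid was added, 30 min. Hydroperoxide was read by Fe-XO absorbance ratio 573/405 nm.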
The depositor's hits bear a star; i = inactive; ? = inconclusive; · = not tested or not shown; ! = not confirmed by another sample; [ ] = remark or other dose. Calls come from the whole dose curve; as a rule, active = well fitted curve in the direction sought with a large enough effect; inconclusive = small, poorly fitted or top-dose-only effect, or another doubt; inactive = no such curve, though single readings can be large; an effect the other way counts as inactive or inconclusive. Potency is the fitted concentration of half-maximal effect.

SMILES	S2 tox	TGFb inhibitor	HepG2 tox	ATXN2 expr inh	12-LOX inh
Cc1ccc2cccc(N=Cc3c(C)[nH]n(-c4ccccc4)c3=O)c2n1	i	?	-55.1%	28.2µM*	17.3%
C=Cc1ccc(Cn2c(C(=O)O)c(CNCc3ccc(F)cc3)c3ccc(C)cc32)cc1	17.8µM*	12.6µM*	-107.2%	?	?
O=C(NC1CC1)c1cc(-c2ccc(Cl)c(Cl)c2)nc2ccccc12	·	·	·	·	1.2%
O=C(NN=C(Cc1ccccc1)Cc1ccccc1)c1ccccc1O	i	5.7%	-16.7%	-5.6%	19.4%
CC(C)n1cc(-c2cc(C(=O)N3CCC(C)(C)C3)c3ccc(F)cc3n2)cn1	·	·	·	·	2.2%
C[C@@H]1CN([C@H](C)CO)S(=O)(=O)c2ccc(C#Cc3ccccc3)cc2O[C@@H]1CN(C)C(=O)CN(C)C	?	?	-51.2%	-21.5%	8.0%
O=C(COC(=O)c1ccc(-c2ccccc2)s1)c1ccccc1	·	·	·	·	-2.4%
CCc1nc2c(c(-c3ccc(Cl)cc3)n1)CCN(Cc1ccsc1)CC2	·	·	·	·	7.7%
CC(C)NC1CCC(Nc2ccnc3cc(Cl)ccc23)CC1 (stereo not given)	i	-0.6%	-15.0%	?	?
O=C(Nc1ccc(Cl)c([N+](=O)[O-])c1)c1ccc(NCCCN2CCOCC2)c([N+](=O)[O-])c1	?	7.2%	-15.4%	31.6µM*	-1.7%
Cc1cc(C)c(O)c(CN(C)Cc2cc(Cl)cc(Cl)c2O)c1	i	?	-58.5%	?	39.8µM*
O=C(Nc1ccccc1O)c1ccc[n+]([O-])c1	·	·	·	·	10.2%
NS(=O)(=O)c1ccc(CCNC(=O)c2ccc(Cl)s2)cc1	i	-18.7%	-3.9%	-26.4%	?
O=C(NCCc1ccccc1)C12CC3CC(CC(C3)C1)C2	·	·	·	·	-22.6%
CCOC(=O)C1=C(C)N(C)C(=O)NC1c1ccc(Br)s1 (stereo not given)	·	·	·	·	-21.8%
O=S(=O)(NC(c1ccccc1)c1cccs1)c1cccs1 (stereo not given)	·	·	·	·	4.9%
O=[N+]([O-])c1ccc(O/N=[N+](\[O-])N2CCN(c3ncccn3)CC2)c([N+](=O)[O-])c1	·	10µM*	-91.4%	·	·
COc1ccc(-c2n[nH]c(C)c2-c2cnn(-c3ccccc3)c2)c(O)c1C	i	12.6µM*	-103.5%	?	0.0%
COc1ccc(-c2nc(-c3ccccc3)c(-c3ccc(O)cc3)[nH]2)cc1	·	?	-50.9%	·	?
COC(=O)C(=Nc1ccccc1)/C(C(=O)C(=O)N(C)c1ccccc1)=C(\O)c1ccccc1	i	-1.3%	10.1%	11.3%	12.6µM*
NCCCn1c(C(=O)c2cc(Cl)c(N)c(Cl)c2)c2ccc([N+](=O)[O-])cc2[n+]1[O-]	10µM*	?	-44.8%	?	-26.6%
S=C1SCN(Cc2cccs2)CN1Cc1cccs1	?	12.6µM*	-84.9%	·	0.7%
COc1ccc(S[C@@H](CCN2CC[C@H](C)CCC2=O)c2ccccc2)cc1	?	15.8µM*	3.9%	?	-10.6%
CC(C)=CCC/C(C)=C/CNCC(O)CN1CCOCC1 (stereo not given)	·	·	·	·	0.631µM*
O=C1c2[nH]nc(-c3ccccc3O)c2C(c2ccccc2F)N1Cc1cccnc1 (stereo not given)	i	-14.9%	-35.5%	-8.4%	-8.0%
SMILES	S2 tox	TGFb inhibitor	HepG2 tox	ATXN2 expr inh	12-LOX inh
CCOc1ccc(C(=O)/C=C/Nc2ccc(S(=O)(=O)N=C(N)N)cc2)cc1	?	20µM*	-4.7%	-17.2%	-21.6%
O=C(/C=C/c1ccc(-c2ccc(Cl)c(Cl)c2)o1)c1ccc(Br)cc1	·	·	·	·	12.6µM*
O=[N+]([O-])c1ccccc1/C=N\N1CCN(Cc2ccccc2Cl)CC1	i	-18.6%	-10.4%	6.6%	140.5%
COc1ccc(CCc2nc3nccc(-c4cccs4)n3n2)cc1OC	·	·	·	·	-6.3%
Fc1ccc(C2CCNCC2COc2ccc3c(c2)OCO3)cc1 (stereo not given)	?	?	11.2µM*	?	?
O=C(c1ccc2c(c1)OCO2)N1CCC2(CC1)NC(=O)N(c1ccccc1Cl)N2	·	·	·	·	2µM*
N#Cc1ccc(-c2csc(-c3ccno3)n2)cc1	i	13.3%	0.9%	-9.3%	98.7%
N#CCCN1CCN(c2cc(C(=O)O)c3cc(NC(=O)c4ccccc4)ccc3n2)CC1	·	·	·	·	6.31µM*
CNS(=O)(=O)c1cc(C(=O)NCC2(c3ccccc3)CC2)cc(C)c1C	·	·	·	·	-0.8%
COc1ccc(Cn2c(SCc3ccc(C)cc3)nc3cc(OC)c(OC)cc3c2=N)cc1Cl	15.8µM*	?	5.62µM*	28.2µM*	-19.2%
Cc1ccc(C)c(NC(=S)NCCSc2ccc(Cl)cc2)c1	i	?	-5.3%	-22.7%	28.2µM*
COc1ccccc1-c1cc2nc(-c3ccccc3)cc(N3CCN(C(=O)c4ccco4)CC3)n2n1	?	15.2%	5.8%	12.6µM*	?
O=S(=O)(Nc1cccc(-c2ccc(N3CCCC3)nn2)c1)c1cccc(C(F)(F)F)c1	·	·	·	·	-64.2%
Cc1nc(-c2cccs2)c(CC(=O)N2CCc3ccccc3C2)s1	·	·	·	·	8.91µM*
C#CCOCCOCCOCCNc1nc(N2CCN(C(=O)Cn3cc(CCO)nn3)CC2)nc(N2CCN(C(=O)[C@H](CCCCN)n3cc(CC(C)O)nn3)CC2)n1 (stereo not given in full)	i	-0.2%	5.3%	4.8%	?
C[N+]1(Cc2c(Cl)cccc2Cl)CCN(/C=C/C(=O)C(F)(F)F)CC1	·	·	·	·	-64.8%
O=C(NC1CC1)[C@@H]1CN(Cc2ccc(Cl)cc2F)C[C@H]1CO	·	·	·	·	44.7µM*
N=C1N=C(N)c2cc3ccccc3cc21	31.6µM*	·	·	17.8µM*	3.6%[57.4 µM]
O=C(N/N=C/c1ccc(O)cc1)c1[nH]c2ccc(Br)cc2c1-c1ccccc1	i	11.2µM*	-43.7%	-22.3%	-11.9%
Cc1ccc(N(C(=O)c2cccs2)C2C=CS(=O)(=O)C2)cc1C (stereo not given)	·	·	·	·	-0.6%
C[C@H](CO)N1C[C@H](C)[C@@H](CN(C)Cc2ccccc2)Oc2c(NC(=O)Cc3ccccc3)cccc2C1=O	?	?	-33.4%	?	12.7%
O=C(NOCC1CC1)c1ccc(F)c(F)c1Nc1ccc(I)cc1Cl	?	·	·	30.6µM*	2.1%[57.4 µM]
CCn1c(SCC(=O)Nc2ccc3c(c2)c2ccccc2n3CC)nnc1-c1ccco1	i	-20.5%	-21.4%	-17.3%	11.2µM*
C=CC[C@@H](CC(=O)N(CCO)Cc1ccccc1)C(=O)N[C@@H](COC(=O)[C@@H](CC=C)Cc1ccc(F)cc1)Cc1ccccc1	?	-13.0%	-4.3%	?	-18.2%

Screening results deposited in PubChem by National Center for Advancing Translational Sciences (NCATS).
